In PubChem BioAssay (EPA / NIEHS):
Inconclusive results are not listed. Active and inactive are the calls of the source. How the source made its calls: active means hit-call score of the fitted dose curve at least 0.9, where 1 is the maximum; inconclusive means response in the unintended direction; inactive means score below 0.9.

Experiment: Tanguay_ZF_120hpf_TR_legacy: (Legacy) Oregon State University Tanguay Lab 120 Hour Post-fertilization zebrafish Assay for Touch Response (AID 2283667)
Method: Tanguay_ZF_120hpf_legacy is a whole embryo, multiplexed endpoint assay using zebrafish larvae exposed for 120 hours post fertilization on a 96-well plate.Tanguay_ZF_120hpf_TR_legacy is one of one assay component(s) measured or calculated from the Tanguay_ZF_120hpf_legacy assay. It is designed to make measurements of zebrafish development as detected with brightfield microscopy of developing zebrafish embryos.Data from the assay component Tanguay_ZF_120hpf_TR_legacy was analyzed into 1 assay endpoints. This assay endpoint, Tanguay_ZF_120hpf_TR_legacy, was analyzed in the positive analysis fitting direction relative to DMSO as the negative control and baseline of activity. Using a type of morphology reporter, gain-of-signal activity can be used to understand changes in developmentals as they relate to the whole embryo. To generalize the intended target to other relatable targets, this assay endpoint is annotated to the zebrafish development intended target family, where the subfamily is embryonic functional response.
Zebrafish husbandry: Tropical 5D wild-type adult zebrafish were housed in at an approximate density of 1000 per 100 gallon tank at the Sinnhuber Aquatic Research Laboratory, Oregon State University, Corvallis, OR. Each tank was kept at standard laboratory conditions of 28C on a 14-h light/10-h dark photoperiod in fish water consisting of reverse osmosis water supplemented with a commercially available salt (Instant Ocean). Spawning funnels were placed into the tanks the night prior, and embryos were collected and staged. […] Ten microliters of each row of dilution plate 2 was added to 2 exposure plates. The final DMSO concentration used was 0.64% (vol/vol). Thirty-two embryos were also exposed to 5uM trimethyltin chloride (positive control). Plates were sealed to prevent evaporation and foil covered to reduce light exposure and kept in a 28C incubator. Embryos were statically exposed until 120 hpf. At 24 hpf, embryos were assessed for photomotor response using a custom photomotor response analysis tool (PRAT) and for developmental toxicity endpoints (MO24: mortality at 24 hpf, DP: developmental progression, SM: spontaneous movement, and NC: notochord distortion). At 120 hpf, locomotor activity was measured using Viewpoint Zebralab and assessed for 18 endpoints. Zebrafish acquisition and analysis program (ZAAP), a custom program designed to inventory, acquire, and manage zebrafish data, was used to collect developmental endpoints as either present or absent (i.e., binary responses were recorded). If mortality occurred for an embryo (at either 24 or 120 hpf), the non-mortality endpoints were not measured.

Row | Structure (SMILES) | outcome | AC50
1 | CCOP(=S)(OCC)Oc1nc(Cl)c(Cl)cc1Cl | inactive | 
2 | CCC(C)(C)c1ccc(O)c(C(C)(C)CC)c1 | inactive | 
3 | CN(C)N=O | inactive | 
4 | ClC1(Cl)C2(Cl)C3(Cl)C4(Cl)C(Cl)(Cl)C5(Cl)C3(Cl)C1(Cl)C5(Cl)C24Cl (stereo unspecified) | inactive | 
5 | CCCCCCCCc1ccc(O)cc1 | inactive | 
6 | CCN1CCC2(CC1)COc1cc3c(cc12)N(C(=O)c1ccc(-c2ccc(-c4nnc(C)o4)cc2C)cc1)CC3 | inactive | 
7 | O=C(O)C(F)(F)C(F)(F)C(F)(F)C(F)(F)C(F)(F)C(F)(F)C(F)(F)C(F)(F)C(F)(F)C(F)(F)F | inactive | 
8 | CC(C)(C)CC(C)(C)c1ccc(O)cc1 | inactive | 
9 | Oc1cccc2cccnc12 | inactive | 
10 | O=C(Nc1ccc2[nH]ccc2c1)c1cc2cc(F)ccc2n1Cc1cccc(F)c1 | inactive | 
11 | CC(C)(C)c1cc(O)ccc1O | inactive | 
12 | C=CC(=O)OCCCCCC(C)C | inactive | 
13 | CC(C)(c1ccccc1)c1ccc(O)c(C(C)(C)c2ccccc2)c1 | inactive | 
14 | O=C(O)C(Cl)(Cl)Cl | inactive | 
15 | C[C@]12CCC(=O)C[C@@H]1CC[C@@H]1[C@@H]2CC[C@]2(C)[C@@H](O)CC[C@@H]12 | inactive | 
16 | NC(=O)O | inactive | 
17 | O=C(O)C(F)(F)C(F)(F)C(F)(F)C(F)(F)C(F)(F)C(F)(F)F | inactive | 
18 | Cc1ccccc1N | inactive | 
19 | COc1cc(-c2ccc(N)c(OC)c2)ccc1N | inactive | 
20 | CC12CC1(C)C(=O)N(c1cc(Cl)cc(Cl)c1)C2=O (stereo unspecified) | inactive | 
21 | O=C1C2(Cl)C3(Cl)C4(Cl)C(Cl)(Cl)C5(Cl)C3(Cl)C1(Cl)C5(Cl)C24Cl (stereo unspecified) |  | 34.8 µM (active)
22 | CCOP(=S)(OCC)SCSP(=S)(OCC)OCC | inactive | 
23 | O=c1[nH]c(=O)[nH]c(=O)[nH]1 | inactive | 
24 | CC(=O)[O][Hg][c]1ccccc1 | inactive | 
25 | C=C(C)C(=O)[O][Sn]([CH2]CCC)([CH2]CCC)[CH2]CCC | inactive | 
26 | CCC(=O)C(CC(C)N(C)C)(c1ccccc1)c1ccccc1 (stereo unspecified) |  | 39 µM (active)
